# From ChEMBL document CHEMBL1961873, “Compounds: GSK PKIS; Assays: Nanosyn kinase panel” (2012)
# Tests used:
# [1] = molecular target: Serine/threonine-protein kinase MRCK alpha (Homo sapiens) (UniProt Q5VT25); details: at 0.1 µM
# [2] = molecular target: Serine/threonine-protein kinase MRCK alpha (Homo sapiens) (UniProt Q5VT25); details: at 1 µM
# [3] = molecular target: Serine/threonine-protein kinase MRCK beta (Homo sapiens) (UniProt Q9Y5S2); details: at 0.1 µM
# [4] = molecular target: Serine/threonine-protein kinase MRCK beta (Homo sapiens) (UniProt Q9Y5S2); details: at 1 µM
# [5] = molecular target: Ribosomal protein S6 kinase alpha-5 (Homo sapiens) (UniProt O75582); details: at 0.1 µM
# [6] = molecular target: Ribosomal protein S6 kinase alpha-5 (Homo sapiens) (UniProt O75582); details: at 1 µM
# [7] = molecular target: Ribosomal protein S6 kinase alpha-4 (Homo sapiens) (UniProt O75676); details: at 0.1 µM
# [8] = molecular target: Ribosomal protein S6 kinase alpha-4 (Homo sapiens) (UniProt O75676); details: at 1 µM
# [9] = molecular target: Ribosomal protein S6 kinase beta-1 (Homo sapiens) (UniProt P23443); details: at 0.1 µM
# [10] = molecular target: Ribosomal protein S6 kinase beta-1 (Homo sapiens) (UniProt P23443); details: at 1 µM
# [11] = molecular target: T1, 3-phosphoinositide-dependent protein kinase 1 (Homo sapiens) (UniProt O15530); details: at 0.1 µM;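 note: values are mean inhibition of PDK1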
# T1 sequence (whole entry): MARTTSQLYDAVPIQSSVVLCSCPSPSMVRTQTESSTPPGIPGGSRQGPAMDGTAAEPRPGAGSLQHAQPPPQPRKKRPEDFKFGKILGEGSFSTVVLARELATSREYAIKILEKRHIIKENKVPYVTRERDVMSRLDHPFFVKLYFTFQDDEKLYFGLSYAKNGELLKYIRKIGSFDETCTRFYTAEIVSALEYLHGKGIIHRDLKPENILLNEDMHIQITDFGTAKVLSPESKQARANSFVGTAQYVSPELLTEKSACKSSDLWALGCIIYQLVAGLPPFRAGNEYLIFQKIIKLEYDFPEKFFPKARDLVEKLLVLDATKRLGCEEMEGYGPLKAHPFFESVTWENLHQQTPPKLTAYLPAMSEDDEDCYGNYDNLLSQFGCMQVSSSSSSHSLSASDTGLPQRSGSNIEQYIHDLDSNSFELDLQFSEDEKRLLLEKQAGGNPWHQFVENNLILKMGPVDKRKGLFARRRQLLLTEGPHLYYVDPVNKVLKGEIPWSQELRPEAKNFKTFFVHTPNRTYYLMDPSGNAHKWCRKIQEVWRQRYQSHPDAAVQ
# [12] = molecular target: cAMP-dependent protein kinase catalytic subunit alpha (Homo sapiens) (UniProt P17612); details: at 0.1 µM
# [13] = molecular target: cAMP-dependent protein kinase catalytic subunit alpha (Homo sapiens) (UniProt P17612); details: at 1 µM
# [14] = molecular target: Protein kinase C alpha type (Homo sapiens) (UniProt P17252); details: at 0.1 µM
# [15] = molecular target: Protein kinase C alpha type (Homo sapiens) (UniProt P17252); details: at 1 µM
# [16] = molecular target: Protein kinase C beta type (Homo sapiens) (UniProt P05771); details: at 0.1 µM
# [17] = molecular target: Protein kinase C beta type (Homo sapiens) (UniProt P05771); details: at 1 µM
# [18] = molecular target: Protein kinase C eta type (Homo sapiens) (UniProt P24723); details: at 0.1 µM
# [19] = molecular target: Protein kinase C eta type (Homo sapiens) (UniProt P24723); details: at 1 µM
# [20] = molecular target: Protein kinase C gamma type (Homo sapiens) (UniProt P05129); details: at 0.1 µM;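 note: values are mean percent inhibition of PKC gamma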
# Protein kinase C eta type (Homo sapiens), sequence (P24723 whole entry): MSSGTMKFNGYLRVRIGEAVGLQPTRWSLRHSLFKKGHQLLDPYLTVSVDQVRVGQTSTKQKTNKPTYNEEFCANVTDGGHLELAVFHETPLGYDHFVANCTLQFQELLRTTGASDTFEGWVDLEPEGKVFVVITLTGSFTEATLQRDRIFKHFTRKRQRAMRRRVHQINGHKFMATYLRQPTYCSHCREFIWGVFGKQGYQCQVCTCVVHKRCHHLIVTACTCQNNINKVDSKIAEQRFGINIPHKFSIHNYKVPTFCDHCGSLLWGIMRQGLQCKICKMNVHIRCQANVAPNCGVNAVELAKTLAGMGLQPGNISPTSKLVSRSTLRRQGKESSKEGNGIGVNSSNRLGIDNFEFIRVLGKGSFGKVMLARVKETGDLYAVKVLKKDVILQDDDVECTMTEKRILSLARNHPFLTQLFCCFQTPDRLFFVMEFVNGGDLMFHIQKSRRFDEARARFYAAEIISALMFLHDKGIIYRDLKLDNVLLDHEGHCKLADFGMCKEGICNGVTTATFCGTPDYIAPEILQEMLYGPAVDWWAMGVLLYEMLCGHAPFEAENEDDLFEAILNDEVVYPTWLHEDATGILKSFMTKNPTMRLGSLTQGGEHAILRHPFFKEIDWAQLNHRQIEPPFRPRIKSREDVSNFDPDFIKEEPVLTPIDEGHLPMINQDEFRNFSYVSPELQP
# Serine/threonine-protein kinase MRCK beta (Homo sapiens), sequence (Q9Y5S2 whole entry): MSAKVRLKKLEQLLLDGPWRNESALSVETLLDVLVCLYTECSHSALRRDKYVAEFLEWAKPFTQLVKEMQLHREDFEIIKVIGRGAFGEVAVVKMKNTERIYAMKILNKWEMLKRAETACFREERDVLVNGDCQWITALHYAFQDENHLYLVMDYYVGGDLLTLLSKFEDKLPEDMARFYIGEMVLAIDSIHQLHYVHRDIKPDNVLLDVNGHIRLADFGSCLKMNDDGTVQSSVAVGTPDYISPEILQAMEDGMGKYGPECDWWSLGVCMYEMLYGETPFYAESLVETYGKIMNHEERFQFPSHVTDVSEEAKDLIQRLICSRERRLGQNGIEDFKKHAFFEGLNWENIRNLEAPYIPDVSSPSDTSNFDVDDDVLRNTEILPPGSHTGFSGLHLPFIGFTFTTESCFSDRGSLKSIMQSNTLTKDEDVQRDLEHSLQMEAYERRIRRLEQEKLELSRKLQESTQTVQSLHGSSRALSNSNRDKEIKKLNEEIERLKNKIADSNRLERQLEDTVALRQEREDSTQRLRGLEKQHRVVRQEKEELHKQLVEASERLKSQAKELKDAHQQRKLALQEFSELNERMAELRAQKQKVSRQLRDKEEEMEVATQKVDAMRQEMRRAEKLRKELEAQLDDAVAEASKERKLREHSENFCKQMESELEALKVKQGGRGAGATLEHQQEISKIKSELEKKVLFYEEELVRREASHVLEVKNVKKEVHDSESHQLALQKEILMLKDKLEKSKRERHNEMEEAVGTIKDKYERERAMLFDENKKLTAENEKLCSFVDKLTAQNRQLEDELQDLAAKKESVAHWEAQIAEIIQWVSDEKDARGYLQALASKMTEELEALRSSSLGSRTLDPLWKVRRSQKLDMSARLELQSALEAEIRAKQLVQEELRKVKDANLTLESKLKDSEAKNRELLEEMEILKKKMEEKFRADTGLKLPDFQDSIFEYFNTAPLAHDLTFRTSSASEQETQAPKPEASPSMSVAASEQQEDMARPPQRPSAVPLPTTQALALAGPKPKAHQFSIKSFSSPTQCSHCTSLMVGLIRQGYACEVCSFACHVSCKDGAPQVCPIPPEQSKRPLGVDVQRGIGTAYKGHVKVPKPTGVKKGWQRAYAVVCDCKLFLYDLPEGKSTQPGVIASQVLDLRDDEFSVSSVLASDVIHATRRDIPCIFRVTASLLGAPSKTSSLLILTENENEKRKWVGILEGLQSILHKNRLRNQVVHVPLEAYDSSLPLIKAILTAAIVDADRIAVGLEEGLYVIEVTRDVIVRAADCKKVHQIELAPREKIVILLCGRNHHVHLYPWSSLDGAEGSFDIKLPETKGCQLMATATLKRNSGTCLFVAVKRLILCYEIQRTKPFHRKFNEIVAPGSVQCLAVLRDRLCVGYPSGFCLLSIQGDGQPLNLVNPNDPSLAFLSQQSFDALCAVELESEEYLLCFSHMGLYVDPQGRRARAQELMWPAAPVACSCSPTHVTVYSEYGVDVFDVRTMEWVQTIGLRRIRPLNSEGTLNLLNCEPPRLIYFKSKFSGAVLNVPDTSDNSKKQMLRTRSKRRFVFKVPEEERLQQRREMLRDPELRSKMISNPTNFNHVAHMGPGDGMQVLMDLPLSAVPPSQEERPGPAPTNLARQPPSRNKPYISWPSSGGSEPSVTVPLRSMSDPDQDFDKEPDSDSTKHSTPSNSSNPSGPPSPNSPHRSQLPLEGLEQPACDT
# Protein kinase C beta type (Homo sapiens), sequence (P05771 2-671 limits assumed): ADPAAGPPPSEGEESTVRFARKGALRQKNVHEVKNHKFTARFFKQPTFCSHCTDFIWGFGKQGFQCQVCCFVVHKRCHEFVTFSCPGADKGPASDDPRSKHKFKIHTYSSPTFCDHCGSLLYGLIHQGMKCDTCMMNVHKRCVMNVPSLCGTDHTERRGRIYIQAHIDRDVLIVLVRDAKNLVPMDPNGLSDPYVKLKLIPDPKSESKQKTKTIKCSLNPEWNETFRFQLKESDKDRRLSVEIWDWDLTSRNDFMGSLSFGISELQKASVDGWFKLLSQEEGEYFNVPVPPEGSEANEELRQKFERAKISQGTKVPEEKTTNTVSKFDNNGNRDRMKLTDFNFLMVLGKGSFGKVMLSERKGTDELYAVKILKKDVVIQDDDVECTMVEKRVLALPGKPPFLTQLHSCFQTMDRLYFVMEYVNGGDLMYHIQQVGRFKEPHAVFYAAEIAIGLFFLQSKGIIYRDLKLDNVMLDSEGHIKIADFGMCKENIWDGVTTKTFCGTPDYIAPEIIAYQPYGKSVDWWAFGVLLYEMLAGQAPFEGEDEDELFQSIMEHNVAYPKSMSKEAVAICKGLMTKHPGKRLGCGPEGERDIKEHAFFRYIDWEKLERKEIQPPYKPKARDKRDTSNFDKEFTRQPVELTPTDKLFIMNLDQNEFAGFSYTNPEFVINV
# Ribosomal protein S6 kinase alpha-5 (Homo sapiens), sequence (O75582 whole entry, looked up): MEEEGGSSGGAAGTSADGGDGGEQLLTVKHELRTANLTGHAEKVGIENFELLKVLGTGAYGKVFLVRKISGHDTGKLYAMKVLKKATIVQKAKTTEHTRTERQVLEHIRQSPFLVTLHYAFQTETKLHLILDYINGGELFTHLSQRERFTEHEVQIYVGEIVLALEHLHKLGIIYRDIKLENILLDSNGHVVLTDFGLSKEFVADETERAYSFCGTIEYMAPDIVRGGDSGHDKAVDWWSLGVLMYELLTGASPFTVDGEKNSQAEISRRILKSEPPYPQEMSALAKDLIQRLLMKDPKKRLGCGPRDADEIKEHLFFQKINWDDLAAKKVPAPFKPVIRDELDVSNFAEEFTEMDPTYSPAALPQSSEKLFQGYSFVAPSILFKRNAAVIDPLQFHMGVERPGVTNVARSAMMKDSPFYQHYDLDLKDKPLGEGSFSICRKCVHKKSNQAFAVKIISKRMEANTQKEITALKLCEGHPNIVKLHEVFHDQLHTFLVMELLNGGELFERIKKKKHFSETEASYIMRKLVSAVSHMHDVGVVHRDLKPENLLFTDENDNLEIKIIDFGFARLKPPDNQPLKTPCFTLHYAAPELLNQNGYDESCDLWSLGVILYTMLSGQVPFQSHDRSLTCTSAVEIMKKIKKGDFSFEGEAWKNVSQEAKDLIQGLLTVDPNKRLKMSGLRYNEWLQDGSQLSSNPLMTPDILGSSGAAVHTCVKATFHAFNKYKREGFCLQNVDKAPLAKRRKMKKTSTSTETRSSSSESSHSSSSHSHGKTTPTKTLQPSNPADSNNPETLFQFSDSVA
# Ribosomal protein S6 kinase beta-1 (Homo sapiens), sequence (P23443 whole entry, looked up): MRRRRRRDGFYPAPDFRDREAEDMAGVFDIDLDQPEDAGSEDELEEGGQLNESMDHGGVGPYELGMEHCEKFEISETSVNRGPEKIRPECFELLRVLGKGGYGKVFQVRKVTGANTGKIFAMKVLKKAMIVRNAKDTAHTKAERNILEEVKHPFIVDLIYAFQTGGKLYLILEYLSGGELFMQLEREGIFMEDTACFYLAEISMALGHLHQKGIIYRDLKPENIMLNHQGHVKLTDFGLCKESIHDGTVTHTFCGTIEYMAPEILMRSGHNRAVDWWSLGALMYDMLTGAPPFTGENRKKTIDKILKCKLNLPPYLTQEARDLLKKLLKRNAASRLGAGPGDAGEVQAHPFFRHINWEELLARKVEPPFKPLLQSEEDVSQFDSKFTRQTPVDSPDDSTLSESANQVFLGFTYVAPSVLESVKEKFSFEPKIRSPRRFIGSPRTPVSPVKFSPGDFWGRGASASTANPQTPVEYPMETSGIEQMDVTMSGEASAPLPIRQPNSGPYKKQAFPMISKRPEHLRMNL
Compound,inhibition [1] [%],inhibition [2] [%],inhibition [3] [%],inhibition [4] [%],inhibition [5] [%],inhibition [6] [%],inhibition [7] [%],inhibition [8] [%],inhibition [9] [%],inhibition [10] [%],inhibition [11] [%],inhibition [12] [%],inhibition [13] [%],inhibition [14] [%],inhibition [15] [%],inhibition [16] [%],inhibition [17] [%],inhibition [18] [%],inhibition [19] [%],inhibition [20] [%]
CCNC(=O)O[C@H]1CN[C@H](C#Cc2cc3ncnc(Nc4ccc(OCc5cccc(F)c5)c(Cl)c4)c3s2)C1,0.37,-0.19,1.07,0.37,3.18,2.55,1.61,2.66,1.69,1.78,4.86,1.62,1.22,0.4,1.1,0.61,-2.05,3.54,-2.11,-1.05
CCn1c(-c2nonc2N)nc2cnc(Oc3cccc(NC(=O)c4ccc(N(C)C)cc4)c3)cc21,7.29,53.4,17,62.9,60.2,80.5,61.2,79,71.7,90.4,1.22,19.6,70.5,0.56,7.8,16.7,53.6,43.6,88,3.96
COC(=O)c1sc(-n2cnc3cc(OC)c(OC)cc32)cc1OCc1ccccc1C(F)(F)F,-0.56,-2.93,-0.49,-0.87,3.01,1.81,0.54,3.06,2.41,7.02,1.42,1.59,0.74,0.62,1.49,-0.94,0.17,2.15,0.99,3.39
COc1cc(N2CCN(C(C)C)CC2)ccc1Nc1nc(Nc2ccc(F)cc2C(N)=O)c2cc[nH]c2n1,9.71,20,1.18,16.4,1.85,6.61,1.8,7.26,1.81,5.41,-1.21,7.85,7.44,0.54,6.72,1.83,4.58,1.05,3.09,3.65
c1ccc(COc2ccc(Nc3ncnc4ccc(-c5ccco5)cc34)cc2)cc1,-3.21,-2.24,0.9,-0.9,0.07,-1.17,2.09,1.67,0.5,0.07,0.07,1.25,1.55,-0.04,0.05,-0.86,-0.3,0.37,0.45,0.73
Fc1ccc(-c2nn3ncccc3c2-c2ccnc(Nc3ccc4c(c3)OCCO4)n2)cc1,1.99,20.4,-0.17,1.27,2.73,2.22,0.67,3.9,1.73,2.69,1.87,2.22,7.13,1.5,15.3,1.43,13.3,2.26,6.09,-1.6
O=C(O[C@H]1CN[C@H](C#Cc2cc3ncnc(Nc4ccc(Cc5ccccc5)cc4)c3s2)C1)N1CCOCC1,-1.95,0.21,1.54,4.12,4.51,3.65,3.21,3.94,1.97,1.38,-1.22,4.03,5.91,0.96,4.81,2.02,4.66,2.47,4.45,4.28
Fc1cccc(COc2ccc(Nc3ncnc4sc(-c5ccco5)cc34)cc2Cl)c1,-3.73,-2.22,-0.66,-0.82,8.97,7.53,2.45,1.61,1.01,1.47,-0.87,0.8,1.84,1.33,1.21,0.29,-3.68,5.34,4.83,1.52
NC(=O)c1sc(-n2cnc3ccc(C(F)(F)F)cc32)cc1OCc1ccccc1Br,-0.03,1.97,0.62,3.16,4.33,4.75,3.18,5.34,1.25,2.28,2.61,3.12,6.29,0.78,1.26,-0.05,1.5,-0.93,1.21,-0.86
CNC(=O)c1cc(-c2ccc(F)cc2)cc(-c2ccc(S(=O)(=O)N3CCCC3)cc2)c1N,1.92,0.6,-1.06,-0.2,9.11,8.3,1.23,1.99,0.63,1.47,1.46,0.9,0.32,0.46,1.02,-0.39,0.24,3.68,1.41,2.34
COc1ccc2c(-c3ccnc(Nc4cccc(OC(F)(F)F)c4)n3)cnn2n1,-0.42,2.27,0.42,-0.61,4.58,4.54,2.99,7.19,3.11,3.7,1.72,1.61,3.17,1.34,12.7,0.08,3.07,6.47,6.9,5.4
